Source: PubChem BioAssay (National Center for Advancing Translational Sciences (NCATS))
VDR inh – vitamin D3 receptor (human) inhibition. actives 0.93% (n = 400,000). AID 504847. VDR-SRC2-3 peptide fluorescence polarization, 2 h. P11473. Potency, µM, usual class: inhibitors
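Signal is fluorescence polarization, reporting how far test compounds block the interaction of VDR with the SRC2-3 coregulator peptide after a 2 h room-temperature incubation.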
TCR activator – activators of T cell receptors. primary human leukocytes, anti-CD3, IL-2 HTRF, 48 h. Potency, µM (doses to about 9.22 µM), hits mostly activators. 330,000 tested, under 10 active
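HTRF read-out of IL-2 secretion: europium cryptate donor excited at 320nm, d2 acceptor emission at 665nm. Cells were primary human leukocytes incubated 48 hr with compounds and a-CD3 beads, supplying TCR signal only.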
PLK1 PBD block – blocks phosphopeptide binding to human PLK1 polo-box domain | P53350 | Plk1 PBD binding of FITC phosphopeptide, fluorescence polarization | Potency, µM, hits mostly inhibitors | actives 2.8% (n = 360,000); further: series mostly up to about 57 µM; nearly all actives have a fitted effect of over 65% in size
FEN1 inh – inhibitors of human flap endonuclease 1; Potency, µM (doses to about 114 µM), usual class: inhibitors; AID 588795; actives 0.35% (n = 390,000); P39748; Recombinant FEN1 flap cleavage, fluorescence, 15 min; further: nearly all actives have a fitted effect of over 65% in size
Target sequence (P39748 whole entry, looked up): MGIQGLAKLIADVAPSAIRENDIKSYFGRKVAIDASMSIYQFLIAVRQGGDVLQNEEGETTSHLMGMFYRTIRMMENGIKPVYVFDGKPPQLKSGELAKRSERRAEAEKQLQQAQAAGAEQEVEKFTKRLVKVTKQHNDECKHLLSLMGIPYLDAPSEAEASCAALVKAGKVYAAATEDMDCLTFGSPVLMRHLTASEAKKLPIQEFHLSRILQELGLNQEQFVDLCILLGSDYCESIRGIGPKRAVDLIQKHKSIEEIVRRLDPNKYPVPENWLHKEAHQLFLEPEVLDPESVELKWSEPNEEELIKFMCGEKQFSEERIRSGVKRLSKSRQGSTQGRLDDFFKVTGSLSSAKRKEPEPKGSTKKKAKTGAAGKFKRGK
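Reaction started by adding substrate (50 nM final) to 10 nM enzyme after 15 min room-temperature compound preincubation. Reads at 0 and 15 min, with data normalized and fitted to a four-parameter Hill equation.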
WRN inhibitor – WRN helicase (human) inhibition. Potency, µM (highest dose often 114 µM), actives largely listed as inhibitors. actives 0.46% (n = 360,000). Q14191. WRN helicase unwinding, fluorescent forked duplex, kinetic; further: nearly all actives have a fitted effect of over 55% in size
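Fluorescence dequenching readout, ex 525 nm/em 598 nm, kinetic mode: forked duplex DNA (100 nM final) with adjacent fluorophore and quencher unwound by WRN (20 nM final) with 2 mM ATP. Compound preincubation 15 min, room temperature.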
PI5P4K alpha inh – blocks human PI5P4K alpha kinase activity; PI5P4Kalpha enzyme, ADP-Glo luminescence, 60 min; stronger effect = lower value; max response, %; P48426; actives 1.2% (n = 330,000); active means max response of -50% or lower; inconclusive means between -30% and -50%; inactive means -30% or higher; further: value at the top dose of about 77 µM
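Compounds were pin-transferred onto PI5P4Kalpha and substrate in HEPES pH 7.4 buffer with EGTA, CHAPS and 5% DMSO. ATP (5 microM final) started the reaction, which ran 60 minutes at room temperature before ADP-Glo detection.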
Hits are given with their value; n = inactive; u = inconclusive; x = no result shown; [ ] = another dose, or the depositor's remark. The list is not random: actives were taken first. Their share in the collection is about 3.7%. Unless noted, the call rests on the fitted dose curve; in most records, active means well fitted curve in the direction sought with a large enough effect; inconclusive means small, poorly fitted or top-dose-only effect, or another doubt; inactive means no such curve, though single readings can be large; an effect the other way counts as inactive or inconclusive.

SMILES	VDR inh	TCR activator	PLK1 PBD block	FEN1 inh	WRN inhibitor	PI5P4K alpha inh
COC(=O)[C@@]1(Cc2ccc(F)cc2)[C@H]2c3cc(C(=O)N4CCCC4)n(CCc4ccccn4)c3C[C@H]2CN1C(=O)c1ccccc1	n	n	21µM	n	n	n
CSc1ccc(/C=C2\C=Cc3ccccc32)cc1	x	x	x	n	x	x
COC(=O)c1nnc(N[C@@H](Cc2c[nH]c3ccccc23)C(=O)OC)nc1C(=O)OC	n	x	x	x	x	x
CC(=O)N1C(=O)c2cccc3cccc(c23)C(=O)N1C(C)=O	n	n	n	n	n	n
C[N+]1(CC(=O)c2ccc(Oc3ccccc3)cc2)CCOCC1	x	x	x	n	x	x
COC(=O)C1=C(C(=O)OC)[C@@H]2N(Cc3ccccc3)c3ccccc3[C@@]23C[C@@H](C(=O)OC)N(C(=O)NCc2ccccc2)C3=C1	n	x	x	x	x	x
CCCCc1ccc(/C=C2\C(=O)ON=C2c2ccccc2)s1	n	n	n	n	n	n
CCCC1=NN2C(=N)/C(=C\c3ccc(SCc4ccco4)o3)C(=O)N=C2S1	n	n	23.8µM	u	39.8µM	-56.4
O=C(Nc1ccc(Nc2ccncc2)cc1)c1ccc([N+](=O)[O-])cc1	n	n	n	n	n	n
CCC(C)(C)NC(=O)C1CCC(CNS(=O)(=O)c2ccc3c(c2)CC(C)N3C(C)=O)CC1 (stereo unspecified)	n	x	x	n	x	x
O=C(Nc1cc(S(=O)(=O)N2CCOCC2)ccc1N1CCOCC1)c1ccc(Cl)nc1	n	n	30µM	n	n	n
CCSC1=N/C(=C\c2ccc(-c3ccccc3[N+](=O)[O-])o2)C(=O)S1	n	n	n	n	n	n
O=C(NCCN1C(=O)S/C(=C/c2cccnc2)C1=O)c1cccs1	n	n	n	n	n	n
CC(=O)N[C@@H](CSC(=O)[C@]1([C@@H](O)C(C)C)NC(=O)[C@H](C)[C@@H]1O)C(=O)O	n	x	x	x	x	x
COc1ccccc1/C=C/c1nc2ccccc2[nH]1	x	x	x	n	x	x
CC[C@H](C)[C@H](NC(=O)[C@H](Cc1ccc(O)cc1)NC(=O)[C@H](Cc1cnc[nH]1)NC(=O)[C@H](CCCNC(=N)N)NC(=O)[C@H](CC(C)C)NC(=O)[C@H](C)NC(=O)[C@H](CO)NC(=O)[C@H](Cc1ccc(O)cc1)NC(=O)[C@H](Cc1ccc(O)cc1)NC(=O)[C@H](CCCNC(=N)N)NC(=O)[C@H](C)NC(=O)[C@H](CCSC)NC(=O)[C@H](CC(=O)O)NC(=O)[C@H](CCC(=O)O)NC(=O)[C@H](C)NC(=O)[C@@H]1CCCN1C(=O)[C@H](C)NC(=O)[C@H](CC(=O)O)NC(=O)[C@H](CCC(=O)O)NC(=O)CNC(=O)[C@@H]1CCCN1C(=O)[C@H](CC(N)=O)NC(=O)[C@H](CC(=O)O)NC(=O)[C@@H]1CCCN1C(=O)[C@H](CCCCN)NC(=O)[C@H](CO)NC(=O)[C@@H]1CCCN1C(=O)[C@@H](N)Cc1ccc(O)cc1)C(=O)N[C@@H](CC(N)=O)C(=O)N[C@@H](CC(C)C)C(=O)N[C@H](C(=O)N[C@H](C(=O)N[C@@H](CCCNC(=N)N)C(=O)N[C@@H](CCC(N)=O)C(=O)N[C@@H](CCCNC(=N)N)C(=O)N[C@@H](Cc1ccc(O)cc1)C(N)=O)[C@@H](C)O)[C@@H](C)CC	n	x	x	x	x	x
CN=C1S/C(=C\c2ccc(O)c(Br)c2)C(=O)N1C	n	n	n	n	n	-79
Cn1c(=O)c2c(ncn2CC(=O)Nc2cccc(S(=O)(=O)Nc3ccccc3F)c2)n(C)c1=O	n	n	30µM	n	u	n
Cc1nc2c(c(C)c1CCC(=O)NCc1ccc(Cl)cc1)c(=O)n(C)c(=O)n2C	n	x	x	u	x	x
N#CC(=C(O)COC(=O)Cc1c[nH]c2ccccc12)c1nc2ccccc2[nH]1	n	n	n	n	n	-54
CCCCCNC(=O)C(c1ccccc1F)n1c(=O)c(-c2ccco2)nc2ccccc21 (stereo unspecified)	x	x	u	x	n	-64
COc1ccc2oc(=O)c(-c3cn4c(n3)sc3cc(F)ccc34)cc2c1	n	x	x	n	x	x
CC1=C(C(=O)OCc2ccccc2)C(c2ccccc2OS(=O)(=O)c2ccccc2[N+](=O)[O-])NC(=O)N1CCCC(=O)O (stereo unspecified)	n	n	n	n	n	-99
COc1ccc2c(C#CCCO)c(-c3ccc(S(C)(=O)=O)cc3)sc2c1	n	n	27µM	n	n	n
CN(C)c1nc(N)c(C#N)c(C#N)c1C#N	n	n	27µM	n	n	n
SMILES	VDR inh	TCR activator	PLK1 PBD block	FEN1 inh	WRN inhibitor	PI5P4K alpha inh
CCc1cc2c(cc3c(=O)n(CC(=O)NC4CCC(C)CC4)nc(CC)n32)s1 (stereo unspecified)	n	x	x	n	x	x
O=S(=O)(c1ccc(-c2n[nH]c(=S)o2)cc1)N1CCCC1	n	n	n	n	n	-82.5
COc1ccc(/C=N/n2c(COc3ccccc3)n[nH]c2=S)cc1OC	n	n	19µM	n	n	n
O=C(NNS(=O)(=O)c1ccccc1[N+](=O)[O-])c1ccc(O)cc1	n	n	23.8µM	n	n	n
O=C(c1cc2cc(Br)ccc2o1)N1CCCC1	u	n	27µM	n	n	n
Cc1ccccc1-c1nnc(CN2CCN(c3cccc(C)c3C)CC2)o1	n	x	x	u	x	x
CCN(CC)c1ccc(C=C2C(=O)OC(c3ccccc3)OC2=O)cc1 (stereo unspecified)	u	n	u	n	50µM	n
COC(=O)c1ccc(NC(=O)c2c(NCc3cccc(F)c3)sc3c2CCCC3)cc1	n	x	x	n	x	x
COc1cccc(NCc2nnc(SC(C(=O)N(C)C)c3ccccc3)n2C2CCCCC2)c1 (stereo unspecified)	x	x	x	n	x	x
Cc1ccc(Nc2nc(Nc3ccc(Cl)cc3)nc(N3CCOCC3)n2)cc1	u	x	x	n	x	x
O=C(Nc1cccc(Br)c1)N1CCN2CCCCC2C1 (stereo unspecified)	n	x	x	n	x	x
Cn1nnnc1SCC1=C(C(=O)O)N2C(=O)[C@@H](NC(=O)[C@H](O)c3ccccc3)[C@H]2SC1	n	n	13µM	u	25µM	u
Cc1c(F)cccc1Cn1cnc2c(cnn2C(C)(C)C)c1=O	x	x	x	n	x	x
COc1ccc2[nH]c3c(c2c1)CCN1C(=O)C(CC(=O)NCCc2ccccn2)C[C@H](C(=O)N2CCOCC2)[C@@]31CCC1CCCC1 (stereo partly specified)	u	n	30µM	n	n	n
CCS(=O)(=O)C1=NN2C(=N)/C(=C\c3ccc(OC(=O)c4ccco4)c(OC)c3)C(=O)N=C2S1	u	n	u	n	n	-57
CCC(C)OC(=O)/C(C#N)=C\c1ccc(-c2cccc(C(F)(F)F)c2)o1 (stereo unspecified)	n	x	x	n	x	x
C/C(N)=C(/C#N)C(=O)CN1C(=O)NC(Cc2c[nH]c3ccccc23)C1=O (stereo unspecified)	n	n	n	n	n	-66
CC(=O)OC(C[N+]1(C)CCCCCC1)c1ccccc1 (stereo unspecified)	n	n	n	n	n	n
CCn1c(Nc2ccccc2Cl)nc2ccccc21	n	n	27µM	n	n	n
CSc1nc(=S)cc(C)[nH]1	50µM	n	15µM	n	40µM	u
Cc1ccccc1N(C(=O)c1csnn1)C(C(=O)NC(C)(C)C)c1cccs1 (stereo unspecified)	u	n	8.44µM	n	u	u
NC(=O)CC(O)c1cccc(Cl)c1 (stereo unspecified)	n	n	26.7µM	n	n	n
CCN(CC)CC(=O)c1ccc(-c2ccccc2)cc1	39.8µM	n	u	n	n	x
CN1CCN(NC(=O)c2cn(-c3ccccc3)nc2-c2cccs2)CC1	n	n	u	n	n	n
